From ChEMBL document CHEMBL3988442, “University of Dundee, Small-Polar-MMV Screening Library” (2021) come the findings set out here.

Each structure is given as a SMILES string. For some of these results: Measured potencies and affinities stand elsewhere.

What all share (set-up): scale not given: direction of the effect not stated beside the values
Experiment [1] has as its target Protein translocase subunit SecA (Escherichia coli (strain K12)) (UniProt P10408). The experiment can be described thus: Assay to Identify E. coli SecA ATPase Inhibitors. Type of experiment: functional. Particulars: 30 µM.
Experiment [2] deals with T1, Ubiquitin-activating enzyme e1, putative (Leishmania donovani (strain BPK282A1)) (UniProt E9BSI1).
T1 sequence (whole entry): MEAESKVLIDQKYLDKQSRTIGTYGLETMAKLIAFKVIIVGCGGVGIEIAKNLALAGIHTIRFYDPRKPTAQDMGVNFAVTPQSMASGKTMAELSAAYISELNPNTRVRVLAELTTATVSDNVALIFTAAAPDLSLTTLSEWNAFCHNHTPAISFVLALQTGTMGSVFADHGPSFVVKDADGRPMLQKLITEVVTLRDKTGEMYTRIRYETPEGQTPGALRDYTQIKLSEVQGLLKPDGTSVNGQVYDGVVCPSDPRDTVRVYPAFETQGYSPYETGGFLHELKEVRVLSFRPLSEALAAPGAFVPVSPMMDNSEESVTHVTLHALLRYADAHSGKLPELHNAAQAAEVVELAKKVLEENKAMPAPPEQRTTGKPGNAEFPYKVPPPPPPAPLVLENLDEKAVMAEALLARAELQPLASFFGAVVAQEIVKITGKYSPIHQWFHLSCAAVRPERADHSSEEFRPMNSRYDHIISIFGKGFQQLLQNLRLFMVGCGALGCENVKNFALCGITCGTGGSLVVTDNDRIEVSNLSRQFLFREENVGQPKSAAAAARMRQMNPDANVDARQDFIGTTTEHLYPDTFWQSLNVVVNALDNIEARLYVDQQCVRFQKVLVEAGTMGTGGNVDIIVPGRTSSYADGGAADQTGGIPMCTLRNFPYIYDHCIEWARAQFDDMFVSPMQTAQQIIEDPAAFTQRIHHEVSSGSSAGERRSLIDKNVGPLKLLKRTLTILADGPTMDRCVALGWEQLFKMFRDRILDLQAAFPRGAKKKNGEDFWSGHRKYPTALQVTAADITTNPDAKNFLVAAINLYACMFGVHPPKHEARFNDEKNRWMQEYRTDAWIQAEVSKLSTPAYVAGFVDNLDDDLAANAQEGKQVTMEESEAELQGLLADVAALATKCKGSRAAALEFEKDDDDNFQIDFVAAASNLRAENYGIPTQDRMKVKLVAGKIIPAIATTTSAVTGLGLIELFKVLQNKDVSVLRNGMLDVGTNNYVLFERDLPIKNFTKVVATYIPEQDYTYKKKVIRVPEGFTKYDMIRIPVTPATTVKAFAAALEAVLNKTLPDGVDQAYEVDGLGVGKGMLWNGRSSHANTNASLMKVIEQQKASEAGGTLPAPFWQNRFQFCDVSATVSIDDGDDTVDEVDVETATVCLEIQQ
The experiment can be described thus: Leishmania donovani Ubiquitin Activating Enzyme (LdE1). Particulars: 30 µM. In kind it is functional.

The target of experiment [3] is AMP-activated protein kinase, AMPK (Homo sapiens) (UniProt P54646+O43741+P54619+Q9UGJ0+Q9Y478+Q13131+Q9UGI9). Briefly: AMP-dependent Kinase enzyme assay. An in vitro enzyme assay that detects ADP turnover that is directly proportional to AMPK activity. This uses naive AMPK that is activated during the assay with MK-8722. In kind it is functional. To be noted: 30 µM.

The target of experiment [4] is Sialic acid-binding Ig-like lectin 9 (Homo sapiens) (UniProt Q9Y336). The experiment can be described thus: Hs-Siglec9 ALPHAscreen SOP 20170721. Particulars: 10 µM. A general note: Bead proximity is the source of the signal in Alpha formats.
For another experiment, the system named is Trypanosoma cruzi. Briefly: Trypanosoma cruzi phosphomannomutase and mannose-1-phosphate guanylyltransferase assay. Type of experiment: functional. Particulars: 10 µM.
Experiment [5] has as its target T2, Arginase-2, mitochondrial (Homo sapiens) (UniProt P78540).
T2 sequence (whole entry): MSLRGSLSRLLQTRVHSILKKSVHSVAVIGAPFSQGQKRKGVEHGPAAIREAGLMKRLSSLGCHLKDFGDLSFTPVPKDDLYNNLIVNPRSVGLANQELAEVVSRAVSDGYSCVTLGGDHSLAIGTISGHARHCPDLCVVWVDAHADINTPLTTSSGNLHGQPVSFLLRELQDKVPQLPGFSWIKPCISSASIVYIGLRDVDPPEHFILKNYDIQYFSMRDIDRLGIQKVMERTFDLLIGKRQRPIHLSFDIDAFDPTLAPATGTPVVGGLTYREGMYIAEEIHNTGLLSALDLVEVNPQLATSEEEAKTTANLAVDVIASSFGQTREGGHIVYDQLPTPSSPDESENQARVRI
Briefly: in vitro enzyme assay to detect the production of urea directly proportional to the activity of Arginase II. Note: in the data most compounds retested in dose-response had high values. Type of experiment: functional. To be noted: 33.3 µM.

The target of experiment [6] is T3, Proteasome subunit beta (Trypanosoma cruzi) (UniProt O96673).
T3 sequence (whole entry): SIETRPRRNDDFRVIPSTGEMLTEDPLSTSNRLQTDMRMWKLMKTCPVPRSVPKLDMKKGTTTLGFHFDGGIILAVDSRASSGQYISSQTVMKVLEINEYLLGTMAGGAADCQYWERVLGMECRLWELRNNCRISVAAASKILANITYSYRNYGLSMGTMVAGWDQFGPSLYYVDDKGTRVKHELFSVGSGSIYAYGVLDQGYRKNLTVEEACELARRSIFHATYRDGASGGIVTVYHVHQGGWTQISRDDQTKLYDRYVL
The experiment can be described thus: Trypanosoma cruzi proteasome chymotrypsin-like activity (TcProtChymo) assay. Note: in the data most compounds retested in dose-response had high values. In kind it is functional. To be noted: 9.37 µM.

For the next experiment, the species on record is Homo sapiens. Briefly: To identify inhibition of the IFN signalling (Jak-Stat) pathway via expression of an eGFP reporter gene under the control of an IFN-stimulated response element (ISRE) containing MxA promoter. Type of experiment: functional. Particulars: 30 µM. (In a reporter assay the amount or activity of a reporter protein is the signal.)

In experiment [7] the target is T4, Tyrosyl-tRNA synthetase, putative (Trypanosoma cruzi (strain CL Brener)) (UniProt Q4DSP6).
T4 sequence (whole entry): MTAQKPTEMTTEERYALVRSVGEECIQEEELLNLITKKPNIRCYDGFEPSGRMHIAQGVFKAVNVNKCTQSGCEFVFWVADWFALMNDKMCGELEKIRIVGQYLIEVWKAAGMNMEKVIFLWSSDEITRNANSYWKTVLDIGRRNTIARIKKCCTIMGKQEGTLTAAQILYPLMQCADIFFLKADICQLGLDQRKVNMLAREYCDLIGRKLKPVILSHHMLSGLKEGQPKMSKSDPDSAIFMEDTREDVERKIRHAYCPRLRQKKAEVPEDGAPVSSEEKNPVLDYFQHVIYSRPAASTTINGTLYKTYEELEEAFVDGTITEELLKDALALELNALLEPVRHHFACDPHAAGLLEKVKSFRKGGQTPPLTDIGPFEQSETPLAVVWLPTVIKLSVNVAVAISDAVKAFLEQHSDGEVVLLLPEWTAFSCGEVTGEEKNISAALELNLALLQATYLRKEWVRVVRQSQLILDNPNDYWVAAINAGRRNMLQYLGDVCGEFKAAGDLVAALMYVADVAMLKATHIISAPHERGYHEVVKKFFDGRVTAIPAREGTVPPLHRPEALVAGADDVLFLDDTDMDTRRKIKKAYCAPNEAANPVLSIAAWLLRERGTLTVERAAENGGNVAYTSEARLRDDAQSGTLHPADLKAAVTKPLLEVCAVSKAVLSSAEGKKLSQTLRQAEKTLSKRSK
Briefly: Trypanosoma cruzi tyrosyl tRNA synthetase (TcYRS) _High Tyrosine SOP. Note: in the data most compounds retested in dose-response had high values. Type of experiment: functional. Particulars: 30 µM.

For experiment [8], the target named is T4, Tyrosyl-tRNA synthetase, putative (Trypanosoma cruzi (strain CL Brener)). Briefly: Trypanosoma cruzi tyrosyl tRNA synthetase (TcYRS) SOP. Type of experiment: functional. To be noted: 30 µM.
Experiment [9] deals with Chromo domain-containing protein 1 (Saccharomyces cerevisiae (strain ATCC 204508 / S288c) (Baker's yeast)) (UniProt P32657). The experiment can be described thus: ScCHD-1 Enzyme Inhibition Assay. Note: in the data most compounds retested in dose-response had high values. In kind it is functional. To be noted: 30 µM.
Chromo domain-containing protein 1 (Saccharomyces cerevisiae (strain ATCC 204508 / S288c) (Baker's yeast)), sequence (P32657 whole entry, the tested form may be a part): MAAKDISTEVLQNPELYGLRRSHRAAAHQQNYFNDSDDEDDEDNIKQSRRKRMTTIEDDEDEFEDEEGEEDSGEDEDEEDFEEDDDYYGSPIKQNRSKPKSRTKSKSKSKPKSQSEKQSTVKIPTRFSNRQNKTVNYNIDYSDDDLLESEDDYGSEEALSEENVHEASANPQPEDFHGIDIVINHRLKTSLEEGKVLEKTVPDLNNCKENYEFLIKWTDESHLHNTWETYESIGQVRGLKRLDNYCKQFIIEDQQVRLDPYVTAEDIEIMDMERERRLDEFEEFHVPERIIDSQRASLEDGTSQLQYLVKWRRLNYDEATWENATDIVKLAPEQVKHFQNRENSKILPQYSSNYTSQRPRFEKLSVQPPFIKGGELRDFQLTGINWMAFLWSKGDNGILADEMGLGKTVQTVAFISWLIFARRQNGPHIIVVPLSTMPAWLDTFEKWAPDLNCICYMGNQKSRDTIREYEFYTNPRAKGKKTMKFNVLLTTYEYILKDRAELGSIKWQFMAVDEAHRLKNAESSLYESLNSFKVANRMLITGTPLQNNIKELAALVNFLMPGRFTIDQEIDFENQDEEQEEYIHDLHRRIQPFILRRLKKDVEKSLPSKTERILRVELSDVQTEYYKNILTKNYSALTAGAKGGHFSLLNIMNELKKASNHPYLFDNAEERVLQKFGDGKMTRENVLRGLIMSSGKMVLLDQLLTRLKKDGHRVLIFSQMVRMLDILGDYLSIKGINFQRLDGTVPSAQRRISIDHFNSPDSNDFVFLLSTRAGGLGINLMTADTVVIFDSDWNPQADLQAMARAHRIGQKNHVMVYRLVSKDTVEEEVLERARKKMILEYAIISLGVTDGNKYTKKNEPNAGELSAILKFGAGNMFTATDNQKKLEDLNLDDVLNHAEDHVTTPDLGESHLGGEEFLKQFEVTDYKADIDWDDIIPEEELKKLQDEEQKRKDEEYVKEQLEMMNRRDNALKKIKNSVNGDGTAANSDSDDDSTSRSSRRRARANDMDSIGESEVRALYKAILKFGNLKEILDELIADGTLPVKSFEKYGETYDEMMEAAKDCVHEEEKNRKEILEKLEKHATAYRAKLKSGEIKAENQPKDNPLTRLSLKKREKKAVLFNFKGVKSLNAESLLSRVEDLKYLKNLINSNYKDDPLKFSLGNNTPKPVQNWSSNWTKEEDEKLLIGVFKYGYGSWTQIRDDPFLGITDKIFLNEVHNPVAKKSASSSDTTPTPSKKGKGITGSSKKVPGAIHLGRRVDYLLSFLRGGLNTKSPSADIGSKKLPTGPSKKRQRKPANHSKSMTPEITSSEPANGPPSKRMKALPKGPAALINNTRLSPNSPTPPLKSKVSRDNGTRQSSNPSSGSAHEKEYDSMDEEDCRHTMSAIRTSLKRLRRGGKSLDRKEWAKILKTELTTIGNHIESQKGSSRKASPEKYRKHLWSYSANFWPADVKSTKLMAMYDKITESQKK

Sialic acid-binding Ig-like lectin 9 (Homo sapiens), sequence (Q9Y336 whole entry): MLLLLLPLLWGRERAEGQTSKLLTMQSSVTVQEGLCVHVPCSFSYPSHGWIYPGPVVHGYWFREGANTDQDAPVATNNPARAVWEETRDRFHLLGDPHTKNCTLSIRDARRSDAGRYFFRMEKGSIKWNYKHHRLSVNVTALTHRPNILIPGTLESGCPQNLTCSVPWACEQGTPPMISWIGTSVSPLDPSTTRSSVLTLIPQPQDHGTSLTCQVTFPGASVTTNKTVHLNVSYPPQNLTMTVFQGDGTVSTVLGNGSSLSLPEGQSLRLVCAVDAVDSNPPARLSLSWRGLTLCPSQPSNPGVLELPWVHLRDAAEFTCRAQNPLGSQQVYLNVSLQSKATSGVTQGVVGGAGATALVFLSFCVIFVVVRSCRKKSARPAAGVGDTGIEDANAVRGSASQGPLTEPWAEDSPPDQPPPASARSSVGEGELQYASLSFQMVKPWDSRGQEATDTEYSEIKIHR
Protein translocase subunit SecA (Escherichia coli (strain K12)), sequence (P10408 whole entry): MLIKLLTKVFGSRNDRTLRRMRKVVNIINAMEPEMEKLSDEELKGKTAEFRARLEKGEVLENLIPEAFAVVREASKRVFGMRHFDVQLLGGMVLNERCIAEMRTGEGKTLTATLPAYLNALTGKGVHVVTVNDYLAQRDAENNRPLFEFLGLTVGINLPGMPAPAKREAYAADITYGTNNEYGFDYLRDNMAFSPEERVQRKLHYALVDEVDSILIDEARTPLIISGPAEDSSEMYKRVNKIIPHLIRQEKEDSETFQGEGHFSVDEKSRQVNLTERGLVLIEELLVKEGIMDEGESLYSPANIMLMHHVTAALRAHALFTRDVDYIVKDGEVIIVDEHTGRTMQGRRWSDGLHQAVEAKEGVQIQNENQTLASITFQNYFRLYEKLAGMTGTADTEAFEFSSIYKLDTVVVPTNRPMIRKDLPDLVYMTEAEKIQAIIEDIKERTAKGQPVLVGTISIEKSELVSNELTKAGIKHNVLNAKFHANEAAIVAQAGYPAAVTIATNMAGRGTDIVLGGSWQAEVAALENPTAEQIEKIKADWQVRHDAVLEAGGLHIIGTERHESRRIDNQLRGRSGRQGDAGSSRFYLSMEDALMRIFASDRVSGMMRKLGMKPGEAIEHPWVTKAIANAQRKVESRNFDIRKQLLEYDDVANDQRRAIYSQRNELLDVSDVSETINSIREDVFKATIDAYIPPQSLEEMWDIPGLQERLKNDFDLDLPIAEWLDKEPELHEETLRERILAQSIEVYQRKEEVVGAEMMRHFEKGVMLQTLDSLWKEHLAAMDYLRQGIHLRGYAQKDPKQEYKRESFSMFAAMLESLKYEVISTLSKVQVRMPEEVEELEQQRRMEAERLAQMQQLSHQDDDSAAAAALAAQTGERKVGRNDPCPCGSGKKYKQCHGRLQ

With `Cc1c(Br)cccc1C(=O)NC(C)CN1CCCC1=O` (stereo unspecified), the Percent Effect in [1] was -3.78%; in [2], 2.74%; in experiment [3], -2.6%; in [4], -6.12%; in the experiment with Trypanosoma cruzi, -2.35%; in experiment [5], 0.909%. Also, the Percent Effect in experiment [6] is 7.1%; in the experiment filed under Homo sapiens, 10%; in [7], 1.07%; in experiment [8], 5%; in [9], -5.51%.
As to `Cc1ccsc1CN(Cc1ccccn1)CC(C)C`, the Percent Effect in experiment [1] was -2.24%; in experiment [2] it was 1.39%; in experiment [3], -11.5%; in experiment [4] it was 11.7%; in the experiment on Trypanosoma cruzi, 4.76%; in experiment [5], 8.39%. In addition, the Percent Effect was 8.95% in experiment [6]; -27.8% in the experiment filed under Homo sapiens; 7.37% in [7]; 7.69% in experiment [8]; -1.62% in [9].
With `O=C(Nc1cccnc1)[C@H]1CO[C@H]2CCN(c3ncc(F)cn3)C[C@H]2C1`, the Percent Effect in experiment [1] was -3.71%; in experiment [2], 5.33%; in [3], 2.01%; in [4], 4.5%; with Trypanosoma cruzi it was 0%; in experiment [5], -55%. The Percent Effect in experiment [6] was 11.6%; in the experiment filed under Homo sapiens, -7%; in experiment [7], 8.33%; in experiment [8] it was 5%; in experiment [9] it was -9.48%.
For `Cc1nc(O)c2nnn(C[C@H]3CCCN3C(=O)c3cccc(F)c3)c2n1`, the Percent Effect in experiment [1] was -3.34%; in experiment [2], -1.35%; in [3] it was 8.18%; in experiment [4], 1.91%; in the experiment on Trypanosoma cruzi, -3.36%; in [5], -3.48%. Further, the Percent Effect in experiment [6] is -0.936%; in the experiment listed under Homo sapiens, 9.46%; in experiment [7] it was 2.15%; in [8], 1.3%; in [9] it was 7.79%.
On to `O=C(Nc1ccccc1)c1nn(C2CCS(=O)(=O)C2)c2c1CCCC2` (stereo unspecified), for which the Percent Effect is -4.15% in experiment [1]; 5.26% in [2]; 5.68% in experiment [3]; 0.438% in experiment [4]; -1.07% in the experiment with Trypanosoma cruzi; -2.37% in experiment [5]. Besides, the Percent Effect in experiment [6] is 10.3%; in the experiment filed under Homo sapiens it was 8.39%; in experiment [7], 1.06%; in experiment [8] it was 10.4%; in experiment [9] it was -4.11%.
Regarding `Cc1cc(C)n(-c2ccc(CNCc3ccc(OC(C)C)cc3)cn2)n1`, the Percent Effect in experiment [1] is -0.648%; in [2] it was 13.2%; in [3], -0.778%; in experiment [4], -0.618%; in the experiment with Trypanosoma cruzi, 6.01%; in experiment [5], -3.06%. Further, the Percent Effect was 15.5% in experiment [6]; 20.5% in the experiment filed under Homo sapiens; 13.2% in experiment [7]; 19.5% in [8]; -10.2% in experiment [9].
Turning to `COCCc1noc(CN2CCCC(Cn3nc(C)nc3C)C2)n1` (stereo unspecified), the Percent Effect in experiment [1] was -3.69%; in experiment [2] it was 16.2%; in experiment [3], -5.81%; in experiment [4], 6.95%; with Trypanosoma cruzi it was 0.472%; in experiment [5], -7.62%. In addition, the Percent Effect was 3.6% in experiment [6]; 8.21% in the experiment listed under Homo sapiens; 10.3% in experiment [7]; 23.5% in experiment [8]; -11.8% in experiment [9].
As for `CCN1CC2(CC1=O)CN(Cc1cnn(C)c1)CCN(C(=O)C(C)C)C2` (stereo unspecified), the Percent Effect was -6.68% in experiment [1]; 5.41% in experiment [2]; 0.933% in experiment [3]; -1.78% in experiment [4]; -1.17% with Trypanosoma cruzi; -1.67% in experiment [5]. The Percent Effect in experiment [6] stood at 7.52%; in the experiment filed under Homo sapiens it was 8.39%; in experiment [7], 7.92%; in experiment [8], 6.1%; in [9] it was 2.63%.
Turning to `O=C(C1SCCc2sccc21)N1CCC(O)CC1` (stereo unspecified), the Percent Effect was -4.42% in experiment [1]; -5.41% in experiment [2]; 2.06% in [3]; 0.929% in experiment [4]; -6.25% in the experiment with Trypanosoma cruzi; 0.833% in experiment [5]. Moreover, the Percent Effect in experiment [6] was found to be 6.34%; in the experiment listed under Homo sapiens it was 5.86%; in [7], 5.94%; in [8], 1.22%; in experiment [9], 1.03%.
In the case of `O=C(NCCNc1ncccn1)Nc1cc(C(F)(F)F)c[nH]c1=O`, the Percent Effect is -4.49% in experiment [1]; 8.11% in experiment [2]; 2.74% in experiment [3]; 1.17% in [4]; 1.02% in the experiment on Trypanosoma cruzi; -2.4% in experiment [5]. The Percent Effect is 0.539% in experiment [6]; 8.76% in the experiment filed under Homo sapiens; 6.93% in experiment [7]; 15.8% in experiment [8]; -3.38% in experiment [9].
Consider `CCOc1cccc2c1OCC(C(=O)NS(=O)(=O)Cc1ccccc1)=C2`, for which the Percent Effect was -2.71% in experiment [1]; 0% in [2]; 1.17% in experiment [3]; -4.5% in experiment [4]; -8.59% with Trypanosoma cruzi; 24.9% in experiment [5]. Moreover, the Percent Effect in [6] is 2.52%; in the experiment listed under Homo sapiens it was 24.4%; in experiment [7] it was -10.3%; in [8] it was -6.17%; in [9] it was -6.55%.
